# Laboratory results: PubChem BioAssay AID1159580 (chemical genetic matrix, 2015)
# Out of some 5,500 compounds screened, about 2,000 (36%) were called active. Roughly 18% stayed inconclusive and do not appear here. Some of the results follow. A number with no mark means an inactive call. Cut-off read from the data, not from the text of the source: active = normalized growth mostly below about 0.91 (no sharp cut-off); inconclusive = no clear call, values can overlap the other calls; inactive = mostly above about 0.92.
# Assay: chemical genetic growth profiling, strain panel (AID 1159580);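 note: tested at 20 µM; growth read once vehicle control cultures reached saturation at 30 °C; 1 = growth at the plate median or of vehicle wells; lower values mean less growth of the strain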
# Conditions: S. cerevisiae deletion strains, growth OD
smiles,measurement,setting,value
CC(=O)Oc1c2c(c(CC=C(C)C)c3c1C(=O)C1=C[C@@H]4CC5C(C)(C)OC(C/C=C(\C)C(=O)O)(C4=O)[C@@]15O3)OC(C)(CCC=C(C)C)C=C2 (stereo partly specified),normalized growth,"locus YAL021C, strain ccr4, active compounds read low",0.99
same,normalized growth,"locus YAL026C, strain drs2, active compounds read low",0.986
same,normalized growth,"locus YAL030W, strain snc1, active compounds read low",0.977
same,normalized growth,"locus YBL061C, strain skt5, active compounds read low",0.984
same,normalized growth,"locus YBR009C, strain hhf1, active compounds read low",0.948
same,normalized growth,"locus YBR023C, strain chs3, active compounds read low",0.962
same,normalized growth,"locus YBR171W, strain sec66, active compounds read low",0.989
same,normalized growth,"locus YBR231C, strain swc5, active compounds read low",0.953
same,normalized growth,"locus YBR279W, strain paf1, active compounds read low",0.975
same,normalized growth,"locus YCL011C, strain gbp2, active compounds read low",0.98
same,normalized growth,"locus YCL016C, strain dcc1, active compounds read low",0.97
same,normalized growth,"locus YCL069W, strain vba3, active compounds read low",0.991
same,normalized growth,"locus YCR088W, strain abp1, active compounds read low",0.972
same,normalized growth,"locus YDL005C, strain med2, active compounds read low",0.977
same,normalized growth,"locus YDL040C, strain nat1, active compounds read low",0.978
same,normalized growth,"locus YDR001C, strain nth1, active compounds read low",0.988
same,normalized growth,"locus YDR069C, strain doa4, active compounds read low",0.933
same,normalized growth,"locus YDR137W, strain rgp1, active compounds read low",0.551 (active)
same,normalized growth,"locus YDR159W, strain sac3, active compounds read low",0.975
same,normalized growth,"locus YDR195W, strain ref2",1.11
same,normalized growth,"locus YDR297W, strain sur2, active compounds read low",0.969
same,normalized growth,"locus YDR334W, strain swr1, active compounds read low",0.976
same,normalized growth,"locus YDR335W, strain msn5, active compounds read low",0.994
same,normalized growth,"locus YDR392W, strain spt3, active compounds read low",0.695 (active)
same,normalized growth,"locus YEL003W, strain gim4, active compounds read low",0.978
same,normalized growth,"locus YEL037C, strain rad23, active compounds read low",0.99
same,normalized growth,"locus YEL061C, strain CIN8 (second series), active compounds read low",1
same,normalized growth,"locus YER015W, strain faa2, active compounds read low",0.989
same,normalized growth,"locus YER016W, strain bim1, active compounds read low",0.971
same,normalized growth,"locus YER111C, strain swi4, active compounds read low",0.99
same,normalized growth,"locus YER155C, strain BEM2 (second series), active compounds read low",0.96
same,normalized growth,"locus YFR010W, strain ubp6, active compounds read low",0.938
same,normalized growth,"locus YGL167C, strain pmr1, active compounds read low",0.982
same,normalized growth,"locus YGL173C, strain kem1, active compounds read low",0.97
same,normalized growth,"locus YGL227W, strain vid30, active compounds read low",1
same,normalized growth,"locus YGL240W, strain doc1, active compounds read low",0.983
same,normalized growth,"locus YGL253W, strain hxk2, active compounds read low",0.989
same,normalized growth,"locus YHR013C, strain ard1, active compounds read low",0.894
same,normalized growth,"locus YHR027C, strain rpn1, active compounds read low",0.984
same,normalized growth,"locus YHR142W, strain chs7, active compounds read low",0.939
same,normalized growth,"locus YJL092W, strain hpr5, active compounds read low",0.975
same,normalized growth,"locus YJL095W, strain BCK1 (second series), active compounds read low",0.944
same,normalized growth,"locus YJL115W, strain asf1, active compounds read low",1.01
same,normalized growth,"locus YJL129C, strain trk1, active compounds read low",0.76 (active)
same,normalized growth,"locus YJL154C, strain vps35, active compounds read low",0.996
same,normalized growth,"locus YJL164C, strain tpk1, active compounds read low",0.951
same,normalized growth,"locus YJL166W, strain qcr8, active compounds read low",0.984
same,normalized growth,"locus YJL187C, strain SWE1, active compounds read low",0.974
same,normalized growth,"locus YKL160W, strain elf1, active compounds read low",0.962
same,normalized growth,"locus YKR026C, strain gcn3, active compounds read low",0.983
same,normalized growth,"locus YKR091W, strain srl3, active compounds read low",0.978
same,normalized growth,"locus YLL001W, strain dnm1, active compounds read low",0.979
same,normalized growth,"locus YLL026W, active compounds read low",1
same,normalized growth,"locus YLL041C, strain sdh2, active compounds read low",0.994
same,normalized growth,"locus YLR027C, strain aat2, active compounds read low",0.977
same,normalized growth,"locus YLR221C, strain rsa3, active compounds read low",0.969
same,normalized growth,"locus YLR258W, strain gsy2, active compounds read low",0.979
same,normalized growth,"locus YLR262C, strain YPT6 (second series), active compounds read low",0.543 (active)
same,normalized growth,"locus YLR320W, strain mms22, active compounds read low",0.806 (active)
same,normalized growth,"locus YLR342W, strain FKS1, active compounds read low",0.963
same,normalized growth,"locus YLR357W, strain rsc2, active compounds read low",1.05
same,normalized growth,"locus YLR370C, strain arc18, active compounds read low",0.946
same,normalized growth,"locus YLR384C, strain iki3, active compounds read low",0.981
same,normalized growth,"locus YML120C, strain ndi1, active compounds read low",0.996
same,normalized growth,"locus YMR058W, strain fet3, active compounds read low",0.982
same,normalized growth,"locus YMR125W, strain sto1, active compounds read low",0.993
same,normalized growth,"locus YMR129W, active compounds read low",0.975
same,normalized growth,"locus YMR205C, strain PFK2, active compounds read low",0.812 (active)
same,normalized growth,"locus YMR231W, strain pep5, active compounds read low",0.987
same,normalized growth,"locus YNL071W, strain lat1, active compounds read low",0.797 (active)
same,normalized growth,"locus YNL209W, strain ssb2, active compounds read low",0.977
same,normalized growth,"locus YNL248C, strain rpa49, active compounds read low",0.983
same,normalized growth,"locus YNL322C, strain KRE1 (second series), active compounds read low",1.01
same,normalized growth,"locus YNR049C, strain mso1, active compounds read low",0.984
same,normalized growth,"locus YOR001W, strain rrp6, active compounds read low",0.988
same,normalized growth,"locus YOR070C, strain gyp1, active compounds read low",0.971
same,normalized growth,"locus YOR080W, strain dia2, active compounds read low",0.994
same,normalized growth,"locus YOR083W, strain WHI5, active compounds read low",0.953
same,normalized growth,"locus YOR106W, strain vam3, active compounds read low",0.931
same,normalized growth,"locus YOR265W, strain rbl2, active compounds read low",0.962
same,normalized growth,"locus YOR270C, strain vph1, active compounds read low",0.653 (active)
same,normalized growth,"locus YOR290C, strain snf2, active compounds read low",0.96
same,normalized growth,"locus YPL051W, strain arl3, active compounds read low",0.931
same,normalized growth,"locus YPL078C, strain atp4, active compounds read low",0.967
same,normalized growth,"locus YPL106C, strain sse1, active compounds read low",1.02
same,normalized growth,"locus YPL240C, strain hsp82, active compounds read low",0.978
